Active and inactive are the calls of the source. Unless noted, the rule behind the calls is not given here.

Assay [1] deals with Wnt5a (protein binding on small-molecule microarray). Briefly: Wnt5a binders on small-molecule microarray, primary screen, biophysical, 635/667 nm fluorescence (AID 1142).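 Note: fluorescence read at 667 nm with signal to noise per printed feature.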 The settings on record: 635 nm fluorescence, higher = more signal.
A short description of assay [2]: cell viability in Huh7 cells, primary screen, cytotoxicity control for HCV replication inhibitor project, CellTiter-Glo luminescence, basal, 48 h (AID 1143).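 Note: Huh7 hepatoma cells carrying a hepatitis C replication reporter with no stimulus; test concentration not given here.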 The settings on record: Huh7 HCV replicon, higher = more signal, called active from +8 up or from −8 down. On the technique in general: In ATP-based viability assays light output follows the ATP content of the culture.

Assay [3] is described as follows: P. aeruginosa biofilm formation inhibitors, primary screen, PAO1 strain, BacTiter-Glo luminescence, LB-PBS (AID 1144). The settings on record: 12 h, higher = more signal.
Assay [4] is described as follows: CREB reporter modulators without forskolin, primary screen, cell-based, PC12, CRE-LacZ reporter, unstimulated (AID 1145). Conditions: no forskolin, luminescence, 4.5 h, higher = more signal, called active from +8 up or from −8 down.
Assay [5] is described as follows: CREB reporter modulators under forskolin, primary screen, cell-based, PC12, CRE-LacZ reporter, forskolin-stimulated (AID 1146).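 Note: PC12 cells with 6xCRE LacZ reporter stimulated by forskolin 10 µM; beta-galactosidase reporter signal reflecting CREB driven transcription.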 Conditions: luminescence, 4.5 h, higher = more signal, called active from +8 up or from −8 down.
Assay [6] concerns the target Streptavidin (Streptomyces avidinii) (UniProt P22629). Briefly: streptavidin binders on small-molecule microarray, primary screen, artefact control for SMM compound annotation, biophysical, 635/667 nm fluorescence (AID 1147).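 Note: signal reflects streptavidin binding to arrayed compounds as a control protein.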 Conditions: streptavidin binding, higher = more signal.
The nature of assay [7]: small-molecule binders of probe aInhba, primary screen, biochemical, small-molecule microarray, 635/667 nm fluorescence (AID 1148).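 Note: score merges 667nm spot fluorescence with signal-to-noise for antibody binding to printed compounds.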 The settings on record: higher = more signal.
Assay [8] concerns the target Torsin-1A (Homo sapiens) (UniProt O14656). Briefly: torsin A binders from cell lysate, primary screen, small-molecule microarray, wild-type, 635/667 nm (AID 1149). Conditions: COS7 hTOR1A-WT lysate, 635 nm fluorescence, higher = more signal.
Assay [9] shares this target. Briefly: small-molecule binders of mutant TOR1A in lysate, primary screen, cell lysate, small-molecule microarray, COS7 lysate, 635/667 nm fluorescence (AID 1150).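 Note: score pools 667 nm emission and signal to noise measuring lysate protein binding.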 The settings on record: COS7 hTOR1A mutant lysate, 635 nm fluorescence, higher = more signal.
In assay [10] the test system is Sonic hedgehog protein (Shh). The experiment in a line: small-molecule binders of Shh protein, primary screen, biochemical, small-molecule microarray, 635/667 nm fluorescence (AID 1151).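 Note: Shh protein binding to compounds spotted on small-molecule microarray slides; score combines spot fluorescence intensity with signal-to-noise across triplicate slides.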 The settings on record: small-molecule microarray binding, 635 nm fluorescence; higher = more signal.
Assay [11] is described as follows: E. coli DRC41 culture turbidity changes, primary screen, E. coli filamentation inducer project, strain DRC41, OD650, 48 h (AID 1152).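 Note: E. coli MC1000 strain DRC41 lacking acrAB efflux pump and sulA.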 Conditions: E. coli DRC41 (acrAB sulA), higher = more signal, called active from +8 up or from −8 down.
The nature of assay [12]: small-molecule binders of probe aLefty1, primary screen, biochemical, small-molecule microarray, 635/667 nm fluorescence (AID 1153).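 Note: score merges spot fluorescence with signal-to-noise ratio from the scanned slide images.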 Conditions: higher = more signal.
The nature of assay [13]: PSAC antagonists in infected red cells, primary screen, cell-based, P. falciparum Indochina, OD700, 1 h (AID 1154). The settings on record: P. falciparum Indochina infected RBC osmotic lysis, higher = more signal, called active from +8 up or from −8 down.
Assay [14] can be described thus: PSAC antagonists in infected red cells, primary screen, cell-based, P. falciparum Indochina, OD700, 2 h (AID 1155).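 Note: lysis reports solute entry through the parasite surface anion channel PSAC; channel blockers reduce lysis of infected cells.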 The settings on record: P. falciparum Indochina infected erythrocytes, osmotic lysis OD700; higher = more signal, called active from +8 up or from −8 down.
The nature of assay [15]: osmotic lysis modulators in infected erythrocytes, primary screen, PSAC antagonist project, cell-based, P. falciparum Indochina, OD700, 3 h (AID 1156). The settings on record: higher = more signal, called active from +8 up or from −8 down.
Assay [16] is described as follows: PSAC antagonists in infected red cells, primary screen, cell-based, P. falciparum Indochina, OD700, 18 h (AID 1157). Conditions: P. falciparum Indochina infected erythrocytes, osmotic lysis OD700, 18 h; higher = more signal, called active from +8 up or from −8 down.
A short description of assay [17]: modulators of S6 phosphorylation in cells, primary screen, cell-based, A549, cytoblot, luminescence, serum-stimulated (AID 1158).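 Note: serum-stimulated A549 lung adenocarcinoma cells; signal is phosphorylated S6 detected by cytoblot immunostaining with HRP secondary.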 Conditions: A549 phospho-S6 cytoblot, 5 h, higher = more signal.
Assay [18] has as its target NADPH oxidase 2 (Homo sapiens) (UniProt P04839). The experiment in a line: NOX2-dependent H2O2 signal modulators, primary screen, NOX inhibitor project, cell-based, HEK293-NOX2, PMA-stimulated, Amplex Red fluorescence (AID 1159). Note: test concentration not given here. The settings on record: 45 min, higher = more signal, called active from +8 up or from −8 down.
The target in assay [19] is NADPH oxidase 4 (Homo sapiens) (UniProt Q9NPH5). The experiment in a line: NOX4-dependent H2O2 signal modulators, primary screen, NOX inhibitor project, cell-based, HEK293-NOX4, tetracycline-induced, Amplex Red fluorescence (AID 1160). The settings on record: 45 min, higher = more signal, called active from +8 up or from −8 down.
Assay [20] addresses NADPH oxidase 5 (Homo sapiens) (UniProt Q96PH1). The experiment in a line: NOX5-dependent H2O2 signal modulators, primary screen, NOX inhibitor project, cell-based, HEK293-NOX5, Amplex Red fluorescence (AID 1161). Conditions: HEK293-NOX5, ionomycin, 45 min, higher = more signal.

NADPH oxidase 4 (Homo sapiens), sequence (Q9NPH5 whole entry, looked up): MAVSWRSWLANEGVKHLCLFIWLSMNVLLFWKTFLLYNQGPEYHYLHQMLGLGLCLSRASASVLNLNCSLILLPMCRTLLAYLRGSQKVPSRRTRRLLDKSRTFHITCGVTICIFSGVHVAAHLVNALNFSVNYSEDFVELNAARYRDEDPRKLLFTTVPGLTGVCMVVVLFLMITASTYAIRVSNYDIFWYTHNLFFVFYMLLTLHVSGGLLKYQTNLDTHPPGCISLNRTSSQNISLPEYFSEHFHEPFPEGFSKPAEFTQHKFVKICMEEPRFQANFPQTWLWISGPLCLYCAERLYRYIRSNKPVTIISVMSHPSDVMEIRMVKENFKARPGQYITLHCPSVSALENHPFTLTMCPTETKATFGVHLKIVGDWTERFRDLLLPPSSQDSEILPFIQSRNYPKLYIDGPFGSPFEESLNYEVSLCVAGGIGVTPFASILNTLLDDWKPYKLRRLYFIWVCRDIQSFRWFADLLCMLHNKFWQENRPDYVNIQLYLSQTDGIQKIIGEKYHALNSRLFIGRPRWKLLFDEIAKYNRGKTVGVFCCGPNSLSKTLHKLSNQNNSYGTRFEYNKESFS
Streptavidin (Streptomyces avidinii), sequence (P22629 whole entry, looked up): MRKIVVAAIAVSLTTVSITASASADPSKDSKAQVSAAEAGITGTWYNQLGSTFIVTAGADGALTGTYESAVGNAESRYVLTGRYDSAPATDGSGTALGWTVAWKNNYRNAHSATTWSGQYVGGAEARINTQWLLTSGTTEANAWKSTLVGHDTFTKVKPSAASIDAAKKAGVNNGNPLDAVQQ
Torsin-1A (Homo sapiens), sequence (O14656 whole entry, looked up): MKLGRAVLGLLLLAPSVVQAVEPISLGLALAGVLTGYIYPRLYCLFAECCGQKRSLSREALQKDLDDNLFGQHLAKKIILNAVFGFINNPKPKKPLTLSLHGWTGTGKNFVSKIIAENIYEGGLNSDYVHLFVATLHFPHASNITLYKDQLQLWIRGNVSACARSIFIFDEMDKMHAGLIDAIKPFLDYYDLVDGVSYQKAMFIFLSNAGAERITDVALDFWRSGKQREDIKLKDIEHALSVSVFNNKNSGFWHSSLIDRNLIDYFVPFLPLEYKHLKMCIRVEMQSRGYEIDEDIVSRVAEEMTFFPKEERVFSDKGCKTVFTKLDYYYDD
NADPH oxidase 2 (Homo sapiens), sequence (P04839 whole entry, looked up): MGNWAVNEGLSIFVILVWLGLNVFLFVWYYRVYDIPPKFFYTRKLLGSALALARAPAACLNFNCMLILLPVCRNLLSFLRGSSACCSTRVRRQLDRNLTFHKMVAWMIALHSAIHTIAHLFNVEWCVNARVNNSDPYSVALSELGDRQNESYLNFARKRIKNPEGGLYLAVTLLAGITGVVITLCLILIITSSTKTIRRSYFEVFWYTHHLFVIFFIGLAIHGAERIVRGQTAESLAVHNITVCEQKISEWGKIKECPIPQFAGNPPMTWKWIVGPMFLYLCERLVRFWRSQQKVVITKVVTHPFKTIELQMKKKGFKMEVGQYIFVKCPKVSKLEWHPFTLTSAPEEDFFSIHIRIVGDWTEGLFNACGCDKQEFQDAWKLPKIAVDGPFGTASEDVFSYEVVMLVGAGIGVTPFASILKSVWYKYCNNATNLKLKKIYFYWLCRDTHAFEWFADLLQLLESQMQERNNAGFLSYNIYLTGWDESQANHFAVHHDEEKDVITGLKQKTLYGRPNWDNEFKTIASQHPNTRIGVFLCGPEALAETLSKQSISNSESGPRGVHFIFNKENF
NADPH oxidase 5 (Homo sapiens), sequence (Q96PH1 whole entry, looked up): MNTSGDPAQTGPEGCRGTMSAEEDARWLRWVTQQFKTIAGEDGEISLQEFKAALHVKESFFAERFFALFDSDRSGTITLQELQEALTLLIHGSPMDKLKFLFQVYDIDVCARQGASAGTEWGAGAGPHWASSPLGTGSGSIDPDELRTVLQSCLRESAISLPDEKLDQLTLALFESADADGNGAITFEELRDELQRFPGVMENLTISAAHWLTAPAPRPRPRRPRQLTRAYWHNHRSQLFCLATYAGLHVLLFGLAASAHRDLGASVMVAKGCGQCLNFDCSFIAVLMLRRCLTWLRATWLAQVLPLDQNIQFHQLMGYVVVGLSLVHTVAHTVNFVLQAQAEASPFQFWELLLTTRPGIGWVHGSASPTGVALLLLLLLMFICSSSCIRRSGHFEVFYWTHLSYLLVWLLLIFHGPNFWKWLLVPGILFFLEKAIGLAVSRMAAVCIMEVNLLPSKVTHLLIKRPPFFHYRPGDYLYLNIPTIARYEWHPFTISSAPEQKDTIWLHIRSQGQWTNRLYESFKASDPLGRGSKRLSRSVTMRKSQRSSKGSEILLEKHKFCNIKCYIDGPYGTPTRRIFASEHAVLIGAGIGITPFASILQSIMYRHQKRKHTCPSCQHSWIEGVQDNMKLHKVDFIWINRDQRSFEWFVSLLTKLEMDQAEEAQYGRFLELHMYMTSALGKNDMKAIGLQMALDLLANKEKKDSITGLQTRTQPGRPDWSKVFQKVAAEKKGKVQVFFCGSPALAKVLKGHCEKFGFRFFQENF

Take `NC(=O)[C@@H]1[C@H]2C(=O)O[C@H](c3ccccc3)[C@H](c3ccccc3)N2[C@H](c2ccc(OCCO)cc2)[C@@]12C(=O)Nc1ccc(C#CCCO)cc12`: the composite z-score in [1] is 0.257; in assay [6] it was 0.958; in assay [7], -0.0736; with Torsin-1A (Homo sapiens) [8] it was 0.632; in the assay with Torsin-1A (Homo sapiens) [9] it was -0.565; in assay [10], 0.0995. The compound also had a composite z-score in assay [12] of 0.0253. For the same compound, the z-score in assay [2] is -0.952 (inactive); in assay [3], -0.807 (inactive); in [4], -0.0515 (inactive); in assay [5], -0.195 (inactive); in [11], 0.498 (inactive); in assay [13] it was 22.5 (active). The z-score in [14] was 4.8 (inactive); in assay [15], 2.59 (inactive); in [16], 0.908 (inactive); in assay [17], 0.229; in [18] it was 1.5 (inactive); in [19] it was 1.15 (inactive). The compound also yielded a z-score in [20] of 0.92.

Turning to `CC(C)CNC(=O)[C@@]1(C)c2ccccc2C(=O)N(Cc2cc(C(F)(F)F)cc(C(F)(F)F)c2)[C@H]1c1ccc(CO)cc1`, the composite z-score was -0.445 in [1]; -0.366 in assay [6]; -0.0987 in assay [7]; -0.918 in the assay with Torsin-1A (Homo sapiens) [8]; -0.267 with Torsin-1A (Homo sapiens) [9]; -0.117 in assay [10]. In assay [12], this compound returned a composite z-score of -0.101. For the same compound, the z-score in assay [2] is -3.12 (inactive); in assay [3] it was 0.92 (inactive); in [4] it was 0.414 (inactive); in assay [5], -0.578 (inactive); in assay [11] it was 0.516 (inactive); in [13], 7.12 (inactive). The z-score in assay [14] was 1.13 (inactive); in assay [15], 2.06 (inactive); in [16] it was 0.428 (inactive); in [17], -0.404; in assay [18] it was -0.766 (inactive); in assay [19], 0.596 (inactive). Besides, the z-score in [20] is 0.821.

`COc1ccc(C(O)C2C=CC3C(=O)N(c4ccccc4)C(=O)C3N2Nc2ccccc2)cc1` (stereo not given): the composite z-score in assay [1] was 0.256; in [6], 0.571; in [7] it was 0.105; in the assay with Torsin-1A (Homo sapiens) [8] it was -0.109; with Torsin-1A (Homo sapiens) [9], 0.692; in [10], 0.393. The composite z-score in [12] stood at 0.411. Also, the z-score in assay [2] is -0.0351 (inactive); in assay [3], -0.0851 (inactive); in [4], 0.426 (inactive); in assay [5], -0.356 (inactive); in [11] it was -1.04 (inactive); in assay [13], 10.9 (active). Moreover, the z-score in [14] is 2.15 (inactive); in assay [15], 0.332 (inactive); in [16], 1.27 (inactive); in assay [17] it was -1.44; in assay [18], -2.06 (inactive); in assay [19], -3.23 (inactive). The z-score in assay [20] is -2.84.

For the compound `C=CCC(OC(C)=O)[C@@H]1[C@@H](N(Cc2cc3ccccc3o2)C(=O)c2ccc(-c3ccccc3)cc2)c2cc(OCCCO)ccc2N1C(=O)Cc1ccc(OC)cc1` (stereo not given in full), the composite z-score in [1] was -0.138; in [6] it was -0.0182; in assay [7], -0.0736; with Torsin-1A (Homo sapiens) [8] it was -0.592; with Torsin-1A (Homo sapiens) [9] it was -0.324; in assay [10], 0.366. The compound also returned a composite z-score in assay [12] of -0.0547. Further, the z-score in assay [2] was 0.0567 (inactive); in assay [3], 0.263 (inactive); in assay [4], 1.09 (inactive); in [5] it was 0.289 (inactive); in assay [11], -1.14 (inactive); in [13], 0.702 (inactive). Moreover, the z-score is 0.701 (inactive) in assay [14]; 0.365 (inactive) in [15]; 0.703 (inactive) in assay [16]; 0.3 in [17]; -0.0713 (inactive) in [18]; -0.918 (inactive) in assay [19]. Besides, the z-score in assay [20] is 1.09.

`C=C[C@H](C)[C@H](OC(=O)Nc1ccc(OC)cc1)c1ccc(OCCO)cc1`: the composite z-score is -0.423 in assay [1]; -0.911 in [6]; -0.314 in [7]; 0.763 with Torsin-1A (Homo sapiens) [8]; 0.0508 in the assay with Torsin-1A (Homo sapiens) [9]; 0.261 in [10]. Besides, the composite z-score in [12] stood at 0.126. The z-score is -2.77 (inactive) in assay [2]; 0.133 (inactive) in assay [3]; 4.89 (inactive) in [4]; 0.0618 (inactive) in assay [5]; 0.566 (inactive) in assay [11]; 12.4 (active) in assay [13]. Further, the z-score in assay [14] was 1.76 (inactive); in assay [15], 0.193 (inactive); in assay [16], 0.746 (inactive); in assay [17], -0.196; in [18] it was -0.288 (inactive); in [19], 0.436 (inactive). The compound further came in with a z-score in assay [20] of -2.19.

`CN(C)C(=O)[C@@]1(CCC(=O)OC(C)(C)C)N=C(c2ccc(OCCCO)cc2)O[C@H]1c1ccccc1CN=[N+]=[N-]`: the composite z-score in [1] is 0.281; in assay [6], 0.457; in [7], 0.0857; with Torsin-1A (Homo sapiens) [8], 0.946; with Torsin-1A (Homo sapiens) [9], 1.99; in assay [10], -0.733. For the same compound, the composite z-score in [12] came to 0.121. Besides, the z-score in assay [2] is -0.292 (inactive); in [3], -0.0794 (inactive); in [4] it was 0.148 (inactive); in assay [5], 0.27 (inactive); in [11] it was 0.476 (inactive); in assay [13], 14.6 (active). The z-score is 1.39 (inactive) in assay [14]; 0.668 (inactive) in assay [15]; 0.447 (inactive) in assay [16]; -0.25 in assay [17]; -1.73 (inactive) in assay [18]; -0.111 (inactive) in assay [19]. In addition, the z-score in assay [20] is -0.901.

In the case of `COc1ccc([Si](C)(C)[C@@H]2[C@@H](CCn3cc([C@H](O)c4ccccc4)nn3)O[C@]3(C(=O)N(c4ccccc4)c4ccccc43)[C@H]2C)cc1`, the composite z-score in [1] is -0.0872; in [6], -0.238; in [7] it was -0.22; with Torsin-1A (Homo sapiens) [8] it was 0.511; with Torsin-1A (Homo sapiens) [9], 0.283; in assay [10] it was 0.618. The compound further came in with a composite z-score in assay [12] of -0.348. The z-score in assay [2] was -6.24 (inactive); in assay [3], 0.506 (inactive); in [4], 1.6 (inactive); in assay [5], -0.897 (inactive); in [11], 0.424 (inactive); in [13] it was 3.15 (inactive). Also, the z-score in assay [14] is -1.51 (inactive); in assay [15], 3.03 (inactive); in [16], -1.63 (inactive); in assay [17], 0.751; in assay [18], -0.0239 (inactive); in assay [19], 0.276 (inactive). In [20], this compound gave a z-score of 0.506.

Regarding `CCOC(=O)C[C@H]1[C@H](OC(=O)c2cc3ccccc3oc2=O)[C@@H](NC(=O)c2ccc3ccccc3c2)c2cc(OCCCO)ccc2N1C(=O)Cc1ccc(OC)cc1`, the composite z-score in assay [1] is 0.174; in assay [6], 1; in assay [7], -0.231; with Torsin-1A (Homo sapiens) [8], 0.462; with Torsin-1A (Homo sapiens) [9] it was 0.746; in assay [10], 0.47. In assay [12], this compound displayed a composite z-score of -0.0479. The z-score in assay [2] is -0.361 (inactive); in assay [3], -0.784 (inactive); in assay [4], 0.402 (inactive); in assay [5], -0.931 (inactive); in [11], -0.62 (inactive); in [13], 7.22 (inactive). Also, the z-score in assay [14] is 0.935 (inactive); in assay [15] it was 0.703 (inactive); in assay [16], 0.525 (inactive); in [17], -0.24; in assay [18], 3.04 (inactive); in assay [19], 1.01 (inactive). In addition, in assay [20], the z-score turned out to be 1.94.

The values are drawn from PubChem BioAssay.
